Pf growth 48h – P. falciparum growth inhibition at 48 hours (one generation); Potency, µM (series often up to 28.7 µM), actives largely listed as inhibitors; P. falciparum luciferase growth in erythrocytes, 48 h; 310,000 tested, 5.9% active
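Firefly luciferase activity from engineered P. falciparum reports growth; inhibitors lower the luminescent signal. Cultures contained 2% hematocrit erythrocytes at 0.1% final parasitemia.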
Cycloheximide cs – counter-screen hit for Shiga toxin inhibitors, cycloheximide. cell reporter, cycloheximide protein synthesis inhibition counterscreen. max response, %. 300,000 tested, 12% active. AID 2314; in the data active = max response mostly above about 13%, no sharp cut-off; inactive = mostly below about 14%; also: read at 38.3 µM for the half of the compounds with a filed dose
Shiga inhibitor – Shiga toxin inhibition | Vero cells, Shiga toxin protein synthesis inhibition reporter | inhibition, % at 38.7 µM | 290,000 tested, 9.2% active | AID 2315; in the data active = inhibition mostly above about 28%, no sharp cut-off; inactive = mostly below about 43%
NS1 inh – blocks influenza NS1 protein function; Potency, µM (titrated, usually from 46.1 µM); AID 2326; 270,000 tested, 0.4% active; calls by dose curve; also: actives are rising curves; nearly all actives have a fitted effect of over 50% in size
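Compounds were scored for reversing the slow growth caused by influenza A NS1 in S. cerevisiae, measured by optical density at 600 nm. Assay medium contained 2% galactose at pH 6.0; NS1-free yeast of the same strain were the positive control.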
Pf growth 96h – inhibits malaria parasite growth, 96 h | P. falciparum luciferase reporter growth, 96 h | Potency, µM (doses to about 28.7 µM), usual class: inhibitors | 320,000 tested, 6.9% active | AID 504834
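Parasite growth measured via integrated firefly luciferase reporter in P. falciparum. Infected erythrocytes at 2% hematocrit, 0.05% parasitemia final were treated 96 hours at 37 C under 5% CO2, and luminescence was read.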
A number is an active result; 0 = inactive; ? = inconclusive; - = not tested or not shown; [ ] = dose if it differs, or a comment. An excerpt weighted towards active compounds, which were near 21% of everything screened. Unless noted, calls follow the shape of the dose curve; as a rule, active = well fitted inhibition curve with a large enough effect; inconclusive = small, poorly fitted or top-dose-only effect, or another doubt; inactive = no such curve, though single readings can be large or run the other way.

SMILES | Pf growth 48h | Cycloheximide cs | Shiga inhibitor | NS1 inh | Pf growth 96h
O=C(N/N=C/c1ccccc1[N+](=O)[O-])c1ccc2c(c1)OCCO2 | 0 | 32.7 | 61.0 | 0 | 0
COC(=O)c1ccc(COc2cccnc2[N+](=O)[O-])cc1 | 0 | 24.2 | 35.2 | 0 | 0
CCCN1C(=O)S/C(=C\c2ccc(N3CCOCC3)o2)C1=O | 0 | 41 | 98 | - | 0
COc1cc(OC)cc(C(=O)Nc2cccc3ccccc23)c1 | 0 | 0 | 0 | 0 | 0
Fc1ccccc1N1CCN(C(c2cccs2)c2nnnn2CCc2ccccc2)CC1 (stereo not given) | 8.3µM | 0 | 0 | 0 | ?
CN(c1ccc(C(=O)NCc2ccc3c(c2)OCO3)cc1)S(C)(=O)=O | 0 | 0 | 0 | 0 | -
O=C(Nc1ccccc1)N1CCCC(CNS(=O)(=O)Cc2ccccc2)C1 (stereo not given) | 0 | 12.9 | 0 | 0 | 0
N#C/C(=C\c1ccc[nH]1)C(=O)Nc1ccccc1Cl | 0 | 33 | 61 | 0 | 0
Cc1ccc(CN(CC(=O)NC(C)(C)C)C(=O)CNC(=O)c2cccs2)cc1 | 0 | 0 | 0 | 0 | 0
CCOC(=O)c1c(N)sc(C(=O)Nc2ccccc2F)c1C | 0 | 36.7 | 0 | 0 | 0
c1ccc2[nH]c3cc4ncnc4cc3nc2c1 | 0 | 27.6 | 35.8 | 0 | 0
Cc1ccc(C)c(NC(=O)/C(C#N)=C/c2ccc(Sc3nncn3C)c([N+](=O)[O-])c2)c1 | 0 | 0 | 0 | ? | ?
CN(CC(=O)Nc1ccc(F)cc1)C(=O)COc1ccc(C(=O)c2ccccc2)cc1 | 0 | 0 | 0 | 0 | 0
Nc1cccc(-c2cnc3ccccc3n2)c1 | 0 | 64 | 63 | 0 | 0
COc1ccc(-c2cc3nc(C)cc(NCCO)n3n2)cc1 | 0 | 22 | 0 | 0 | 4.7µM
COc1cc2[nH]c(C(=O)N3CCN(C)CC3)cc2c(OC)c1OC | - | 0 | 0 | 0 | 0
COc1ccc(S(=O)(=O)N2CCCCC2)cc1NC(=O)CCCOc1ccc(C)cc1 | 10µM | - | - | - | ?
Cc1sc(NC(=O)c2ccccc2F)c(CN2CCCCC2)c1C | 0 | 50 | 127 | 0 | ?
COc1cc(/C=C2\SC(=S)N(CCC(=O)Nc3ccccc3O)C2=O)cc(OC)c1OC | ? | 0 | 0 | 0 | 13µM
Cc1cccc(N2CCN(C(=O)c3cc(COc4ccc(F)c(F)c4)on3)CC2)n1 | 0 | 40 | 0 | 0 | 0
N#Cc1ccccc1OCCn1cncn1 | 0 | 0 | 0 | 0 | 0
CC1=C(C(=O)Nc2ccccc2)C(c2ccc[nH]2)n2ncnc2N1 (stereo not given) | 0 | - | - | - | 0
CC(=O)NCCn1c(C)cc2ccccc21 | 0 | 0 | 0 | 0 | 0
Cc1cc(C)n(C(=O)C2CCCN2S(=O)(=O)c2ccc(Cl)cc2)n1 (stereo not given) | 0 | 0 | 0 | 0 | 0
CCN1CCN(CCCNC(=O)c2cc3c(s2)-c2ccccc2OC3)CC1 | ? | 0 | 0 | 0 | ?
SMILES | Pf growth 48h | Cycloheximide cs | Shiga inhibitor | NS1 inh | Pf growth 96h
CC1=NN(C(N)=S)C(=O)C1N=Nc1ccc(C)cc1C (stereo not given) | - | 29 | 59 | 0 | 8.3µM
CCOC(=O)c1sc(NC(=O)CN2C(=O)NC3(CCCCCCC3)C2=O)c(C(=O)OCC)c1C | 8.3µM | 0 | 0 | 0 | 9.3µM
COc1ccc(S(=O)(=O)N(C)C)cc1NC(=O)CSc1nc(N)cc(N)n1 | ? | 0 | 0 | 0 | 0
COc1ccc(Br)c(C(=O)Nc2cccc(Cl)c2Cl)c1 | 0 | 0 | 0 | 0 | 0
CCOc1ccccc1NC(=O)CN1C(=O)COc2ccc(C)cc21 | 0 | 0 | 0 | 0 | ?
COc1cccc(NC(=O)C2CCC(CNS(=O)(=O)c3ccc4c(c3)CC(C)N4C(C)=O)CC2)c1 (stereo not given) | ? | 0 | 0 | 0 | ?
CC(C)NC(=O)c1ccc(N(Cc2ccccc2)S(C)(=O)=O)cc1 | 0 | 0 | 0 | 0 | 0
COCCN(C(=O)c1csnn1)C(C(=O)NC1CCCC1)c1ccccc1F (stereo not given) | 0 | 0 | 0 | 0 | 0
Cn1c(Cc2ccccc2)nnc1SCC(=O)Nc1ccc(N2CCOCC2)cc1 | 0 | 0 | 0 | 0 | 0
COc1ccc(C2NC(=O)NC(C)=C2C(=O)OC2CCCCC2)cc1OC (stereo not given) | 0 | 0 | 0 | 0 | 0
CCOC(=O)CC(=O)COc1nc2cc3c(nc2o1)CCCC3 | 0 | 27 | 91 | 0 | 0

Assay outcomes: PubChem, National Center for Advancing Translational Sciences (NCATS)
